Data on five compounds can be found in PubChem BioAssay.

Calls of active or inactive are those of the source.

For test [1], the system named is Human papillomavirus type 1a protein E7 (residues 44-93). The experiment in a line: small molecules binding HPV E7 44-93 – biochemical, small-molecule microarray, residues 44-93, 635 nm fluorescence, primary screen (AID 1108).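 Also: E7 fragment applied at 1 µg/mL in TBST for 1 h at 4 C; score combines spot fluorescence with its signal to noise ratio.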 To be noted: fluorescence 635 nm, higher = more signal.
Test [2] is described as follows: hepatitis C replication reporter changes, two-sided – Huh7 cells, luciferase reporter, HCV replication inhibitor project, primary screen (AID 1109).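 Also: huh7 hepatoma cells harbouring a luciferase neomycin HCV replicon reporter; luciferase luminescence as measure of HCV replicon replication; test concentration not given here.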 The settings on record: Huh7 HCV replicon luciferase reporter, 48 h; higher = more signal. (A reporter such as luciferase makes a cellular process visible.)
Test [3] has as its target Left-right determination factor 2 (Homo sapiens) (UniProt O00292). The experiment in a line: small molecules binding LEFTY2 protein – biochemical, small-molecule microarray, 635 nm fluorescence scan, primary screen (AID 1110). To be noted: higher = more signal.
Test [4] addresses Calmodulin-1 (Homo sapiens) (UniProt P0DP23). The experiment in a line: small molecules binding calmodulin-1 with EGTA – biochemical, small-molecule microarray, Cy5-labelled CALM1, profiling panel (AID 1111).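 Also: labelled calmodulin applied in Tris saline Tween buffer holding calcium plus EGTA and DTT.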 To be noted: Cy5-CALM1 binding fluorescence, higher = more signal.
Test [5] has the same target. As to the kind of experiment: small molecules binding Ca-loaded calmodulin-1 – biochemical, small-molecule microarray, Cy5-labelled CALM1, plus calcium, artefact control for SMM control-protein annotation, profiling panel (AID 1112).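 Also: score merges spot fluorescence with signal to noise from triplicate slides.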 To be noted: Cy5-CALM1 binding fluorescence, higher = more signal.
Test [6] is described as follows: probe aWnt5a binding to arrayed compounds – biochemical, biotinylated probe, 635/667 nm fluorescence, primary screen (AID 1113).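 Also: score merges 667 nm fluorescence intensity with signal-to-noise per printed feature.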 The settings on record: small-molecule microarray, higher = more signal.
A short description of test [7]: probe aShh binding to arrayed compounds – biochemical, biotinylated probe, 635/667 nm fluorescence, primary screen (AID 1114).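 Also: probe is biotin-labelled aShh protein from a stem cell growth factor screen; measures binding of labelled protein to compounds printed on the slide; score merges feature fluorescence at 667 nm with signal-to-noise.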 The settings on record: small-molecule microarray, higher = more signal.
The nature of test [8]: probe aNog binding to arrayed compounds – biochemical, biotinylated probe, 635/667 nm fluorescence, primary screen (AID 1115).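 Also: probe is biotinylated aNog protein used at 0.15 µg/mL for 1 h at 4 C; z-score combines 667 nm fluorescence of each spot with its signal to noise.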 The settings on record: small-molecule microarray, higher = more signal.
Test [9] has as its target Torsin-1A-interacting protein 1 (Homo sapiens) (UniProt Q5JTV8). The experiment in a line: compound microarray binding of lysate hLAP1 – cell lysate, small-molecule microarray, COS7 lysate, 635/667 nm fluorescence, primary screen (AID 1116). To be noted: 635 nm fluorescence, higher = more signal.
Test [10] addresses Alpha-bungarotoxin (Bungarus multicinctus) (UniProt P60615). As to the kind of experiment: compounds binding labelled alpha-BTX control protein – biochemical, small-molecule microarray, Alexa647 label, 635/667 nm fluorescence, artefact control for SMM control protein annotation, profiling panel (AID 1117). To be noted: alpha-BTX-A647 binding fluorescence, higher = more signal.
Test [11] addresses Albumin (Bos taurus) (UniProt P02769). The experiment in a line: compounds binding labelled BSA control protein – biochemical, small-molecule microarray, Alexa647 label, 635/667 nm fluorescence, artefact control for SMM control protein annotation, profiling panel (AID 1118).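 Also: score merges 667 nm emission intensity and signal-to-noise per printed compound spot.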 To be noted: BSA-A647 binding, fluorescence 635 nm, higher = more signal.
A short description of test [12]: probe aXIP binding to arrayed compounds – biochemical, NeuroSMM set, 635/667 nm fluorescence, primary screen (AID 1119).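 Also: probe is the protein aXip251-270 applied at 1 µg/mL to compound-printed slides; binding of probe to printed compounds measured as 667 nm fluorescence plus signal to noise.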 To be noted: small-molecule microarray, higher = more signal, called active from +8 up or from −8 down.
Test [13] is described as follows: probe aNOTCH3 binding on compound microarray – biochemical, small-molecule microarray, 635/667 nm fluorescence, primary screen (AID 1120).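 Also: probe is a biotin-tagged antibody raised against NOTCH3 rather than NOTCH3 protein; score merges spot fluorescence near 667 nm with spot signal to noise.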 The settings on record: higher = more signal.
A short description of test [14]: probe aNOTCH2 binding on compound microarray – biochemical, small-molecule microarray, 635/667 nm fluorescence, primary screen (AID 1121).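 Also: score merges feature fluorescence read at 667 nm with its signal to noise.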 To be noted: higher = more signal.
The target of test [15] is Carbonic anhydrase 2 (Homo sapiens) (UniProt P00918). As to the kind of experiment: compounds binding carbonic anhydrase 2 – biochemical, small-molecule microarray, Alexa647-labelled CAII, profiling panel (AID 1122). The settings on record: CAII-A647 binding fluorescence, higher = more signal.
The nature of test [16]: COS7 lysate on small-molecule microarray, probe aHis, 635 nm (AID 1123).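 Also: z-score combines 667nm fluorescence intensity with signal-to-noise per printed compound spot.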 To be noted: COS7 cell lysate, fluorescence, higher = more signal.
A short description of test [17]: probe aLAP1 signal on lysate-treated microarray – cell lysate, small-molecule microarray, COS7 lysate, primary screen (AID 1124).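 Also: lysate comes from COS7 cells expressing LAP1 and is applied at 0.3 µg/mL; score merges spot fluorescence near 667 nm with signal-to-noise over triplicate slides.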 The settings on record: probe aLAP1, fluorescence, higher = more signal.
In test [18] the test system is Sam68 (KHDRBS1). As to the kind of experiment: compounds binding KHDRBS1 protein – biochemical, small-molecule microarray, 635 nm fluorescence, primary screen (AID 1125).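 Also: score merges 667 nm channel intensity with signal to noise over triplicate slides.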 The settings on record: higher = more signal.
In test [19] the test system is Chordin-like protein 2 (CHRDL2). The experiment in a line: compounds binding chordin-like 2 – biochemical, small-molecule microarray, 635 nm fluorescence, primary screen (AID 1126).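 Also: printed compound slides probed with Chrdl2 protein at 4 µg/mL for 1 h at 4 C; score merges 667 nm emission intensity with signal to noise over three replicate slides.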 The settings on record: fluorescence 635 nm, higher = more signal.
For test [20], the target named is Concanavalin-A (Canavalia ensiformis) (UniProt P02866). As to the kind of experiment: compounds binding concanavalin A lectin – biochemical, small-molecule microarray, Alexa647 label, 635 nm, artefact control for SMM control protein annotation, primary screen (AID 1127).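 Also: z combines 667 nm emission intensity with signal-to-noise across three replicate slides.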 The settings on record: ConA-A647 binding fluorescence, higher = more signal.
Chain of Concanavalin-A (Canavalia ensiformis) (P02866 whole entry, looked up): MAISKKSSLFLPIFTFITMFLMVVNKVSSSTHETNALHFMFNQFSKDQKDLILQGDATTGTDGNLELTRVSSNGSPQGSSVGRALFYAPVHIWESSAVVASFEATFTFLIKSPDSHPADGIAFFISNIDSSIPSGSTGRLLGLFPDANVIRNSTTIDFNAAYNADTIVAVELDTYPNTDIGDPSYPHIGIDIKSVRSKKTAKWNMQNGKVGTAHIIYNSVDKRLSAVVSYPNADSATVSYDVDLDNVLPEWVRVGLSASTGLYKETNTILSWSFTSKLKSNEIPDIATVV

Chain of Torsin-1A-interacting protein 1 (Homo sapiens) (Q5JTV8 whole entry, looked up): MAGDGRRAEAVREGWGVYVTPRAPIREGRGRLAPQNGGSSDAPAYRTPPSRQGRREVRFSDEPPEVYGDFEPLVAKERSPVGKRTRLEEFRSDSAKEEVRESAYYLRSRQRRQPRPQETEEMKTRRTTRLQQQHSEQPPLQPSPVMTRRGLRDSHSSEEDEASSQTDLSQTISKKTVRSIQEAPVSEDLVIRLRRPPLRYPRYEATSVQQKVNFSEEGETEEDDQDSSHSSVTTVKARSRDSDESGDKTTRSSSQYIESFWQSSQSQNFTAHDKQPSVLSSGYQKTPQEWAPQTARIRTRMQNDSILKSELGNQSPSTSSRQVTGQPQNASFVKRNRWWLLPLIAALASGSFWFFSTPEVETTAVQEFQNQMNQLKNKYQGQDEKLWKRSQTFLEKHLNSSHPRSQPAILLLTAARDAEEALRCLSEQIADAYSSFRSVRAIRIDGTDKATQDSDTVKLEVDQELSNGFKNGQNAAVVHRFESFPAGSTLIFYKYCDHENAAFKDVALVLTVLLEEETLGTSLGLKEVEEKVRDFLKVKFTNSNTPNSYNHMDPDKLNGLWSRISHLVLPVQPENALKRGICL
Chain of Alpha-bungarotoxin (Bungarus multicinctus) (P60615 whole entry, looked up): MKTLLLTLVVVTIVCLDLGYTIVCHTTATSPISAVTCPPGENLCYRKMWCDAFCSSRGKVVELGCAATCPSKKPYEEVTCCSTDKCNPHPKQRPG
Chain of Albumin (Bos taurus) (P02769 whole entry, looked up): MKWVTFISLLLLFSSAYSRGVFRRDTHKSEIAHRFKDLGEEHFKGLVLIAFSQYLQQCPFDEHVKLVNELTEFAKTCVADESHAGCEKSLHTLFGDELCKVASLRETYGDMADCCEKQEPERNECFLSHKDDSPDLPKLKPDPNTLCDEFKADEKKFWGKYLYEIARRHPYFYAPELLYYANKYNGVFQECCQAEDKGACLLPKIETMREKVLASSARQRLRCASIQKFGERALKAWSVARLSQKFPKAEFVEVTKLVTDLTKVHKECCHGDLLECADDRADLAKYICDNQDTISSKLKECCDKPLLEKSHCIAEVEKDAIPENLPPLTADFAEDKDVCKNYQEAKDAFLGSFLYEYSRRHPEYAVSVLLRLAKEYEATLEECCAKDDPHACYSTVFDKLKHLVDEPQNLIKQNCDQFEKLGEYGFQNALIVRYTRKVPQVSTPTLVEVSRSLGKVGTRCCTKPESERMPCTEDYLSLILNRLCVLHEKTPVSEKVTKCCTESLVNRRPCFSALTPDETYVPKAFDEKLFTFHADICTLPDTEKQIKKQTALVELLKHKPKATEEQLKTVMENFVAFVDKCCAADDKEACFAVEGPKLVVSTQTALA
Chain of Left-right determination factor 2 (Homo sapiens) (O00292 whole entry, looked up): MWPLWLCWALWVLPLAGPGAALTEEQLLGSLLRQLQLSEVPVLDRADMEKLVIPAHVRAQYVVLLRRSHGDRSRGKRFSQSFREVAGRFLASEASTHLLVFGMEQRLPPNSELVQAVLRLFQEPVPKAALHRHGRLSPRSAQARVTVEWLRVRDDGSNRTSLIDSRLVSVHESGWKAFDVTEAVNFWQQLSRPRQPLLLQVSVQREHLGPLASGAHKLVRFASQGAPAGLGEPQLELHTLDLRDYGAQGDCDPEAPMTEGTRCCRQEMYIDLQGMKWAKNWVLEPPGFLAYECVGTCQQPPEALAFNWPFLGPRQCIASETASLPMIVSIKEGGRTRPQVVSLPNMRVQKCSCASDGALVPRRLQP

On to `CCOC(=O)C[C@H]1[C@H](OC(=O)Cc2ccc3c(c2)OCO3)[C@@H](NC(=O)c2ccc3ccccc3c2)c2cc(OCCCO)ccc2N1C(=O)c1ccccc1`, for which the composite z-score in [1] is 0.967; in test [3] it was 0.348; in test [4], 0.119; in [5], -0.447; in [6], -0.147; in test [7], -0.2. Moreover, the composite z-score in test [8] was -0.417; in [9], 0.656; in test [10], 0.943; in [11] it was 0.601; in [13] it was -0.0077; in [14], -0.14. Further, the composite z-score in test [15] was 0.32; in test [16] it was 1.04; in test [17], 0.186; in [18], 1.09; in test [19] it was 0.308; in [20], 0.541. The compound also registered a z-score in test [2] of -1.57. For the same compound, the composite Z-score in [12] was -0.0185 (inactive).

Consider `C=CCOC(=O)[C@@H]1[C@H]2C(=O)O[C@H](c3ccccc3)[C@H](c3ccccc3)N2[C@H](c2ccc(OCCOC(=O)[C@@H]3C[C@@H]4C(=O)N[C@@H](Cc5ccccc5)C(=O)N4[C@@H]3c3ccc(O)cc3)cc2)[C@@]12C(=O)Nc1ccc(I)cc12`, for which the composite z-score in [1] is 1.38; in test [3], 0.56; in [4], 0.75; in test [5], 0.299; in [6] it was -0.0981; in test [7], 0.178. Further, the composite z-score in test [8] was -0.0784; in test [9], -0.289; in test [10] it was 1.02; in test [11], -0.47; in test [13], 0.251; in test [14], -0.0984. Besides, the composite z-score in test [15] came to 0.299; in test [16], 1.28; in [17] it was 0.0186; in [18], 1; in [19] it was 0.918; in test [20] it was 1.18. Besides, in test [2], the z-score was -0.726. In test [12], the composite Z-score was 0.364 (inactive).

Regarding `CCCCC=C[C@@H](NC(=O)Oc1cccc(C(F)(F)F)c1)c1ccccc1`, the composite z-score in [1] was 1.18; in [3] it was -0.143; in test [4], 1.85; in test [5] it was 1.11; in test [6], 1.04; in test [7] it was 1.97. Further, the composite z-score in test [8] was 0.59; in test [9], 0.503; in test [10], 1.62; in test [11], 1.02; in test [13], 0.888; in [14], 0.39. The composite z-score in test [15] is 0.755; in test [16], 0.183; in [17] it was -0.403; in test [18] it was 1.27; in test [19], -0.0519; in [20], 1.13. The compound further yielded a z-score in test [2] of -1.07. Also, the composite Z-score in test [12] was 0.505 (inactive).

Consider `COC(=O)[C@@]1(Cc2ccc(F)cc2)[C@H]2c3cc(C(=O)N(C)C)n(Cc4nc5ccccc5[nH]4)c3C[C@H]2CN1C(=O)c1ccccc1`, for which the composite z-score was 1.32 in test [1]; -0.423 in test [3]; 1.42 in test [4]; 0.114 in [5]; 0.178 in [6]; 0.603 in test [7]. Further, the composite z-score in test [8] amounted to 0.485; in [9] it was 0.778; in test [10], 0.324; in test [11], 1.05; in test [13] it was 0.392; in [14], 0.0274. The composite z-score in test [15] is 0.824; in test [16], 3.03; in test [17], 0.35; in test [18], 0.651; in [19] it was -0.41; in test [20], 0.683. This compound also registered a z-score in test [2] of -0.494. Moreover, the composite Z-score in test [12] was 0.0895 (inactive).

Turning to `CC(=O)N1Cc2ccccc2C[C@@]2(COC(c3ccc(OCCCO)cc3)=N2)C1=O`, the composite z-score in [1] came to 0.612; in test [3], 0.827; in test [4], 1.79; in test [5], 0.845; in test [6], 0.0587; in [7] it was 0.412. For the same compound, the composite z-score in test [8] came to 0.114; in test [9] it was 1.7; in [10] it was 1.88; in test [11] it was 0.707; in test [13] it was 0.286; in test [14], 0.16. Besides, the composite z-score amounted to 0.669 in test [15]; 2.38 in [16]; 0.16 in [17]; 1.3 in [18]; 0.341 in [19]; 1.15 in [20]. The z-score in test [2] is -1.62. Besides, the composite Z-score in test [12] was -0.151 (inactive).
